Test results from PubChem BioAssay.
Inconclusive results are not listed. Activity calls are given as the source filed them. Unless noted, no rule for the calls is given here.

What was measured:
[1] = yeast TOR pathway RPL19A-GFP modulators, primary screen, cell-based, S. cerevisiae, multiplex flow cytometry (AID 1862; in the data active = percent of DMSO control GFP below about 86%;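 also: lower values mimic rapamycin by blocking the RPL19A rise seen in DMSO cells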); conditions: S. cerevisiae RPL19A-GFP strain, flow cytometry fluorescence, 3 h; at 10 µM; stronger effect = lower value
[2] = modulators of CIT2-GFP expression in yeast, primary screen, S. cerevisiae, GFP fusion, multiplex flow cytometry (AID 1870;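 active = percent response above a set limit, the screen-wide mean plus 3 SD, cut at about 130% in these data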;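 also: barcoded CIT2-GFP strain pooled with four other GFP strains with rapamycin as positive control; median GFP fluorescence per well over plate mean of DMSO wells so 100% = DMSO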); conditions: 3 h, at 10 µM, stronger effect = higher value
[3] = modulators of LAP4-GFP expression in yeast, primary screen, S. cerevisiae, multiplex flow cytometry (AID 1873;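 active = GFP signal, as percent of the solvent control, above the screen mean plus 3 SD, about 149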); conditions: 3 h, at 10 µM, stronger effect = higher value
[4] = inhibitors of CD8+ T cell-vesicle binding, pilot screen, LFA-1/ICAM-1 modulator project, MLPCN validation set, flow cytometry (AID 2523;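 active = response below a set limit, under 55% cells CD8-positive and vesicle-bound, and CD8 cells' 90th-percentile brightness under 279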;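 as to vesicle binding response: mean PE anti-B7-1 fluorescence of CD8+ cells relative to row control; 100% = QL9-loaded vesicles with DMSO vehicle in the same plate row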); conditions: 2C mouse CD8+ T cells, at 7 µM, stronger effect = lower value; double positive events: measured here: CD8+/vesicle+ event percentage
[5] = target: Integrin beta-1 (Homo sapiens) + Integrin alpha-4 (Homo sapiens) (UniProt P13612+P05556); assay: inhibition of HUTS-21 binding to VLA-4, pilot screen, VLA-4 allosteric modulator project, U937 cells, HUTS-21 mAb, flow cytometry, validation set (AID 2674;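 active = inhibition above 50%, about 3 SD of the validation set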;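 also: antibody binding induced by the VLA-4 ligand LDV present at three times its Kd; 0% = LDV ligand with antibody and no compound and 100% = antibody without LDV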); conditions: HUTS-21 LIBS mAb binding, at 6.7 µM, stronger effect = higher value
[6] = target: Beta-adrenergic receptor kinase 1 (Homo sapiens) (UniProt P25098); assay: GRK2 binders displacing RNA aptamer, biochemical, validation, human GRK2, bead flow cytometry (AID 488806;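 active = aptamer binding inhibition above 30%, about 3 SD of noise from non-fluorescent compounds; inactive = inhibition at or below 30%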); conditions: bead-bound GRK2, FAM-aptamer displacement, at 10 µM, stronger effect = higher value
[7] = target: Beta-2 adrenergic receptor (Homo sapiens) (UniProt P07550); assay: beta2AR agonists driving receptor internalization, pilot screen, cell-based, FAP fluorogen, flow cytometry, validation set (AID 504459;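 active = percent response above 42, roughly 3 SD of non-fluorescent test compounds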;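 also: agonist-driven loss of surface beta2AR via internalization measured by FAP dye flow cytometry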); conditions: Am2.2-beta2AR cells, FAP surface receptor flow cytometry; at 10 µM; stronger effect = higher value
[8] = target: AP-2 complex subunit beta (Homo sapiens) (UniProt P63010); assay: inhibitors of arrestin peptide binding to AP2, pilot screen, biochemical, validation set, GST-AP2 beads, flow cytometry (AID 504541;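 active = inhibition above 54%, about 3 SD of non-fluorescent compounds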;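 also: AP2 carries R879A mutation and is captured from E. coli lysate; bead-bound FITC arrestin peptide fluorescence measuring arrestin peptide binding to AP2; 0% = DMSO wells and 100% = excess unlabeled arrestin peptide control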); conditions: FITC arrestin peptide, at 10 µM, stronger effect = higher value
[9] = yeast V-ATPase proton transport modulators, S. cerevisiae, pHLuorin, HTS validation (AID 504600; in the data active = response above about 15%;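 also: plate controls were DMSO for no effect and reference compound for full effect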); conditions: S. cerevisiae pHLuorin cytosolic pH, at 10 µM, stronger effect = higher value
[10] = system: anti-desmoglein-3 scFv antibody binding to human DSG3; assay: inhibitors of anti-DSG3 scFv binding to DSG3, pilot screen, biochemical, validation compound set, bead-based, flow cytometry (AID 588368;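 active = binding below the plate cutoff, the plate median minus 3 SD, with a reading above zero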;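 also: signal is the median channel fluorescence of bead-bound GFP antibody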); conditions: Protein G beads, DSG3-Fc, scFv-GFP binding, at 10 µM, stronger effect = lower value
[11] = system: Botulinum neurotoxin type F light chain protease (Clostridium botulinum); assay: Botulinum neurotoxin type F light chain protease inhibition, multiplex microsphere flow cytometry, validation set (AID 588459); conditions: multiplex microsphere protease substrate cleavage assay, at 10 µM, stronger effect = higher value
[12] = target: Botulinum neurotoxin type A (Clostridium botulinum) (UniProt P0DPI0); assay: BoNT/A light chain protease inhibitors, biochemical, multiplex microsphere flow cytometry, validation set (AID 588460); conditions: at 10 µM, stronger effect = higher value
[13] = target: Lethal factor (Bacillus anthracis) (UniProt P15917); assay: Lethal factor protease inhibitors, Bacillus anthracis, multiplex microsphere cleavage assay, validation set (AID 588461); conditions: flow cytometry, at 10 µM, stronger effect = higher value
[14] = inhibitors of fungal efflux pumps CDR1, CDR2, MDR1, pilot screen, validation compound set, multiplex, phenotypic (AID 588506;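 active = efflux inhibition above 0.42, the validation set average plus 4 SD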;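 also: Nile Red retained in cells so higher fluorescence means more efflux inhibition; 0 = negative control wells and 1 = enniatin B 25 µM full block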); conditions: S. cerevisiae pump-expressing triplex, Nile Red efflux flow cytometry; at 10 µM; stronger effect = higher value
[15] = target: ATP-binding cassette sub-family B member 6 (Homo sapiens) (UniProt Q9NP58); assay: ABCB6 transporter inhibitors, pilot screen, K562-ABCB6 cells, flow cytometry, validation set (AID 588550;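 active = inhibition above the screen-wide mean plus 3 SD, about 51%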;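 also: 0% = DMSO wells and 100% = benzethonium chloride 70 µM positive control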); conditions: K562-ABCB6 porphyrin accumulation, 1 h, at 10 µM, stronger effect = higher value
[16] = promoters of myeloid differentiation in arrested cells, primary screen, cell-based, GFP/MAC1 double positive, flow cytometry, validation set (AID 588685;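 active = differentiation response of at least 50%, scaled between solvent and reference control, from cells with both markers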;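 also: compound exposure lasts four days before antibody staining and flow analysis; 0% = DMSO wells and 100% = 5 µM fulvestrant positive control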); conditions: ER-HoxA9 marrow cells, stronger effect = higher value
[17] = superoxide lowering in aged yeast cells, pilot screen, validation compound set (AID 2706;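 active = superoxide response below 65% of plate, a cut near 3 SD across the whole screen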;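 also: yeast exposed to compound for one week at 30 degrees C before staining; 100% = mean of all compound wells on the same plate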); conditions: S. cerevisiae aging, superoxide DHE fluorescence; at 10 µM; stronger effect = lower value

Sequence of Integrin beta-1 (Homo sapiens) + Integrin alpha-4 (Homo sapiens) (P05556 whole entry, looked up): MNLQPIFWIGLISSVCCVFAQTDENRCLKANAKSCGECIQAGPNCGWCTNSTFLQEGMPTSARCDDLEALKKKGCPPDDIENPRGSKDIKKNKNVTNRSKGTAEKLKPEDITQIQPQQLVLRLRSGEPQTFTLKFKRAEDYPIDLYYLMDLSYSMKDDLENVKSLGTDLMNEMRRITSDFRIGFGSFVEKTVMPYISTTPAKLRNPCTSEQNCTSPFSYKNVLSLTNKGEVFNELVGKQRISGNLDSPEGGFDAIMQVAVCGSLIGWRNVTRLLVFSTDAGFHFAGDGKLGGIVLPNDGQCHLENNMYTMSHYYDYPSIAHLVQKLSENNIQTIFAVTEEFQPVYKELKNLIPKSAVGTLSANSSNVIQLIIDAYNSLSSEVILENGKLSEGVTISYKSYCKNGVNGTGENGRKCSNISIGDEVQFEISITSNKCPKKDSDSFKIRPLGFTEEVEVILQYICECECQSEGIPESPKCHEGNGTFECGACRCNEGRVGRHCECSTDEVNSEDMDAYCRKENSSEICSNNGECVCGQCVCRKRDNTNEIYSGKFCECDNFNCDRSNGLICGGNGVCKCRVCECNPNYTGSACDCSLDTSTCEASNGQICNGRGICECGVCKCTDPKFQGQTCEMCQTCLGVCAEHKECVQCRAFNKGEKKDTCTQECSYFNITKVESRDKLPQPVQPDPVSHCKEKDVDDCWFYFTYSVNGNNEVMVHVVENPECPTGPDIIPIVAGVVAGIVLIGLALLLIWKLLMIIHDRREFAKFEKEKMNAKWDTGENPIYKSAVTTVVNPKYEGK
Sequence of Integrin beta-1 (Homo sapiens) + Integrin alpha-4 (Homo sapiens) (P13612 whole entry, looked up): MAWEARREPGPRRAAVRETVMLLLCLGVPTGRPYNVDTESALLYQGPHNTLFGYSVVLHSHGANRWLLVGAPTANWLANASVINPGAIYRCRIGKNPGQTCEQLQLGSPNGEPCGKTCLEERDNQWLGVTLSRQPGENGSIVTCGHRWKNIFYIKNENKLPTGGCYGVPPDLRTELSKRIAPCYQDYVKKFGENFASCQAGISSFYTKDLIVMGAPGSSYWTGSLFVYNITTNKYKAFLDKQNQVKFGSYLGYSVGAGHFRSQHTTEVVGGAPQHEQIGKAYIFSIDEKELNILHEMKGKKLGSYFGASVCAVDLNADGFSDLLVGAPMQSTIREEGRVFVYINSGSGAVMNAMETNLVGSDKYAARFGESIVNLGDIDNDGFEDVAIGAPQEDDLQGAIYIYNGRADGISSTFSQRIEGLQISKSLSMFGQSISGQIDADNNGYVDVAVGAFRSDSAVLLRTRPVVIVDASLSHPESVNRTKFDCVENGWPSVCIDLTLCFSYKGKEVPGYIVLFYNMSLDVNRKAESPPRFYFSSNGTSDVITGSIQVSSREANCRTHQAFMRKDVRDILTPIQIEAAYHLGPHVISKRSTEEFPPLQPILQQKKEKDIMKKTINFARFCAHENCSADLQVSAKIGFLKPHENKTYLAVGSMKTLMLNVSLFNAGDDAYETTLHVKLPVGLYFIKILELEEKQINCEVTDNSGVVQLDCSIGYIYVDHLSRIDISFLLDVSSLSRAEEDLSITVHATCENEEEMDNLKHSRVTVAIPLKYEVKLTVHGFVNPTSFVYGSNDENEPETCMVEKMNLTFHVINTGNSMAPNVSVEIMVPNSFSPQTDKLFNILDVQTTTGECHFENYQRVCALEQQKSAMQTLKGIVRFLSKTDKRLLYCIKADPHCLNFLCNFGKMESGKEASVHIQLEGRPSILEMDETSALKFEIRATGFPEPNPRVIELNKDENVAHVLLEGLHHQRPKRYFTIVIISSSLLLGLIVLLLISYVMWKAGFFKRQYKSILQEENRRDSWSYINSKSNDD
Sequence of AP-2 complex subunit beta (Homo sapiens) (P63010 whole entry, looked up, one chain of several): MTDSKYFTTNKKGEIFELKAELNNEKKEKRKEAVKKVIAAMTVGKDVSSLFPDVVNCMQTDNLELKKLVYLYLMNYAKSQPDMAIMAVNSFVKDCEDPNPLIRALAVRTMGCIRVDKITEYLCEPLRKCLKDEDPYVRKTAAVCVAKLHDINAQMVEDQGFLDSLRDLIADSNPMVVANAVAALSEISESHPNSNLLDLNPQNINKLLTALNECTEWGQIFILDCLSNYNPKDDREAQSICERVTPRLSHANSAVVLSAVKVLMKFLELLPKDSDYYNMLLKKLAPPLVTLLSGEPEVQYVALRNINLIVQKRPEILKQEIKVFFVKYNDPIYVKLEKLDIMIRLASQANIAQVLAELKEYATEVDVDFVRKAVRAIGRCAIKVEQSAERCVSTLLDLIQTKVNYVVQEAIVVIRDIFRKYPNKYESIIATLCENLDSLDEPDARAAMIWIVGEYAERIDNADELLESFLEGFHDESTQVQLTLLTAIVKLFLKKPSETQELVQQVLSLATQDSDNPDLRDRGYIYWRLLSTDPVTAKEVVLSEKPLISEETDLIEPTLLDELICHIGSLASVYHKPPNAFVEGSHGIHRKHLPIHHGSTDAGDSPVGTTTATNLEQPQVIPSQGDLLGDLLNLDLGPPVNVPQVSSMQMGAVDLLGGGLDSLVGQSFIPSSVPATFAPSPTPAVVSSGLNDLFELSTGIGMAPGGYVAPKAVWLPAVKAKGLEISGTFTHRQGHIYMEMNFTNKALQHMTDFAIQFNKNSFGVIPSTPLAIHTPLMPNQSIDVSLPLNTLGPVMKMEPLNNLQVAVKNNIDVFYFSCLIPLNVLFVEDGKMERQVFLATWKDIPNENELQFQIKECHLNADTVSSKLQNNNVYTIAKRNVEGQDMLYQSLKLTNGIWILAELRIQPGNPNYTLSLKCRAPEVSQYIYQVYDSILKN
Sequence of Beta-adrenergic receptor kinase 1 (Homo sapiens) (P25098 whole entry, looked up): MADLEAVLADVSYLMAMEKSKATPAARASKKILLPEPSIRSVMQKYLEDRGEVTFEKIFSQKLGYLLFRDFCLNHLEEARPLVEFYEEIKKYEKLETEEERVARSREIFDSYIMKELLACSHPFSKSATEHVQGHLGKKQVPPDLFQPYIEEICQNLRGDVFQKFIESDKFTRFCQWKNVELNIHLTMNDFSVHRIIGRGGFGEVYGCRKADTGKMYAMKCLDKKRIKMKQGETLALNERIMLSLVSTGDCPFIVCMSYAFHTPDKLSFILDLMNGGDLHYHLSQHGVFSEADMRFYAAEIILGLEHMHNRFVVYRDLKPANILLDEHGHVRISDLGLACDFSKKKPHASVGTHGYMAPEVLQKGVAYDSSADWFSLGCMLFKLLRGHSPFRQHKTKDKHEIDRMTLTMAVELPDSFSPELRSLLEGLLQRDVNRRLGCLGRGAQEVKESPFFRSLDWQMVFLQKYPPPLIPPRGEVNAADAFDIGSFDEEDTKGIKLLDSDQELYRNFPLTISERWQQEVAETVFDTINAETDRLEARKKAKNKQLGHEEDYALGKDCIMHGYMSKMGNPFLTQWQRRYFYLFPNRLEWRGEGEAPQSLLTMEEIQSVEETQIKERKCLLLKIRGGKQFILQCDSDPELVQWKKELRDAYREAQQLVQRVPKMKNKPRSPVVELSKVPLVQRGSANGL
Sequence of Beta-2 adrenergic receptor (Homo sapiens) (P07550 whole entry, looked up): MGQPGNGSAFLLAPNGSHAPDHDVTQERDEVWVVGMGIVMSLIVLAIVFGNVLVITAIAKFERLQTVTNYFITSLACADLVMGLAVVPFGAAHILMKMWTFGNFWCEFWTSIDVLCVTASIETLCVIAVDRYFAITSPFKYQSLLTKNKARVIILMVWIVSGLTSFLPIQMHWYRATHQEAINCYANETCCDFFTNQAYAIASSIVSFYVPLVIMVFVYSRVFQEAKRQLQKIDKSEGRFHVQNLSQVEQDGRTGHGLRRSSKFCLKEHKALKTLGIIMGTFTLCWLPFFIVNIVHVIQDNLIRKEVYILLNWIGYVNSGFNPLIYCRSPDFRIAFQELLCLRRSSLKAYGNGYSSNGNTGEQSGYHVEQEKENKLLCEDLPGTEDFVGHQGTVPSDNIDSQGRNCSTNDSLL
Sequence of Lethal factor (Bacillus anthracis) (P15917 whole entry, looked up): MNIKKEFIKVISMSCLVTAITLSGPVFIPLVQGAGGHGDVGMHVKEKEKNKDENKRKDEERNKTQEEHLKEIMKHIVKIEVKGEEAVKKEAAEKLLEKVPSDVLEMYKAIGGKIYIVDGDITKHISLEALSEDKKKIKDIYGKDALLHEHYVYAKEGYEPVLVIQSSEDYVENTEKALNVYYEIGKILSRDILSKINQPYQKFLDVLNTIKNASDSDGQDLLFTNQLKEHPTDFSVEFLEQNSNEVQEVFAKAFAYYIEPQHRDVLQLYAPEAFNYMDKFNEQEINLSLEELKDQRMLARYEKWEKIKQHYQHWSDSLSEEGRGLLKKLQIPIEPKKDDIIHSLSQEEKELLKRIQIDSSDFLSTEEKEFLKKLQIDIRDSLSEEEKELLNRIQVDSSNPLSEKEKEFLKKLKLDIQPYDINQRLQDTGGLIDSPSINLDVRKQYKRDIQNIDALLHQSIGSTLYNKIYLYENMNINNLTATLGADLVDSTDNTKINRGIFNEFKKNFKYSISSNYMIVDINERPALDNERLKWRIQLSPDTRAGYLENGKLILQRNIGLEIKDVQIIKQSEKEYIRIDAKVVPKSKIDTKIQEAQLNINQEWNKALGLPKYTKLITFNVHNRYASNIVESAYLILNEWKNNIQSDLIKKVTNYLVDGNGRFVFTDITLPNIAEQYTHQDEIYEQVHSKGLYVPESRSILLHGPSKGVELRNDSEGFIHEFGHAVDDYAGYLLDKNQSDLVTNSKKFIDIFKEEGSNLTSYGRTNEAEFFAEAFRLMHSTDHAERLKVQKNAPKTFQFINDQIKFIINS

| Structure (SMILES) | percent of DMSO control GFP [1] | percent response of DMSO control [2] | GFP response vs DMSO [3] | double positive events [4] [%] | vesicle binding response [4] | inhibition [5] | aptamer binding inhibition [6] | response [7] | inhibition [8] | response [9] | binding (% of control) [10] | inhibition [11] | inhibition [12] | inhibition [13] | efflux inhibition (fraction of control) [14] | inhibition [15] | differentiation response [16] | superoxide response (% of plate) [17] |
| --- | --- | --- | --- | --- | --- | --- | --- | --- | --- | --- | --- | --- | --- | --- | --- | --- | --- | --- |
| COc1ccc(OC)c(C(O)C(C)N)c1 (configuration not stated) | 103% (inactive) | 95.4% (inactive) | 87.4% (inactive) | 59.9 | 41.1% (inactive) | 7.85% (inactive) | 0% (inactive) | -5.54% (inactive) | -0.56% (inactive) | 1.5% (inactive) | 105% (inactive) | 2.2% (inactive) | 1.1% (inactive) | 3.1% (inactive) | 0.61 (active) | 10% (inactive) | 24.7% (inactive) |  |
| O=C1CC[C@@]2(O)[C@H]3Cc4ccc(O)c5c4[C@@]2(CCN3CC2CC2)[C@H]1O5 | 98.3% (inactive) | 96.6% (inactive) | 84.7% (inactive) | 63.4 | 207% (inactive) | 1.61% (inactive) | 2% (inactive) | -8.64% (inactive) | -0.81% (inactive) | 1.19% (inactive) | 107% (inactive) |  |  |  | -0.02 (inactive) | 14% (inactive) | -3.28% (inactive) | 95.9% (inactive) |
| CN[C@H]1C[C@H]2O[C@@](C)([C@H]1OC)n1c3ccccc3c3c4c(c5c6ccccc6n2c5c31)C(=O)NC4 | 104% (inactive) | 107% (inactive) | 84.1% (inactive) | 64 | 105% (inactive) | -86.6% (inactive) |  | 12% (inactive) | 0.54% (inactive) | 1.34% (inactive) |  |  |  | 6.2% (inactive) | 0.14 (inactive) | -76% (inactive) | 12% (inactive) |  |
| c1ccc(Cn2ccnc2)cc1 | 97.4% (inactive) | 90% (inactive) | 99.4% (inactive) | 63.8 | 185% (inactive) | 14.7% (inactive) | 12% (inactive) |  | 0.17% (inactive) | 4.53% (inactive) | 97.7% (inactive) | 5.2% (inactive) | 0.1% (inactive) | -0.1% (inactive) | 0.03 (inactive) | 9% (inactive) | -16.4% (inactive) | 92.9% (inactive) |
